Drawing on PubChem BioAssay, this text covers composite z-score and z-score for six compounds.

Test [1] deals with Plasmodium falciparum Sir2 (PF13_0152, Sir2A). The test can be described thus: Plasmodium falciparum Sir2A binding compounds – biochemical, small-molecule microarray, 635 nm fluorescence, primary screen (AID 1098).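 Note: score merges spot fluorescence intensity with its signal-to-noise ratio.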 The note with it: fluorescence 635 nm, higher = more signal.
A short description of test [2]: probe aDKK1 binding to arrayed compounds – biochemical, biotinylated probe, 635/667 nm fluorescence, primary screen (AID 1099).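 Note: score merges 667nm spot fluorescence with signal to noise across triplicate slides.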 To be noted: small-molecule microarray, higher = more signal.
The nature of test [3]: probe aCHRDL2 binding to arrayed compounds – biochemical, biotinylated probe, 635/667 nm fluorescence, primary screen (AID 1100). To be noted: small-molecule microarray, higher = more signal.
A short description of test [4]: change in splice reporter luminescence, either direction, cell-based, HEK293, spliceosome inhibition project, primary screen (AID 1101).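 Note: HEK293 cells carrying a splicing-competent luciferase reporter gene; test concentration not given here.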 The note with it: HEK293 splicing luciferase reporter, 24 h, higher = more signal, called active from +8 up or from −8 down.
Test [5] has as its target Fibroblast growth factor 10 (Homo sapiens) (UniProt O15520). The experiment in a line: compounds binding fibroblast growth factor 10 – biochemical, small-molecule microarray, 635 nm fluorescence, primary screen (AID 1102). To be noted: FGF10 binding, fluorescence 635 nm, higher = more signal.
For test [6], the system named is glycogen synthase kinase-3 (GSK3A per assay name; protocol says GSK3B). The experiment in a line: compounds binding glycogen synthase kinase-3 – biochemical, small-molecule microarray, 635 nm fluorescence, GSK3A, primary screen (AID 1103). Note: the record names both GSK3A and GSK3B. To be noted: fluorescence 635 nm, higher = more signal.
Test [7] has as its target Epidermal growth factor receptor (Homo sapiens) (UniProt P00533). The experiment in a line: compounds binding epidermal growth factor receptor – biochemical, small-molecule microarray, 635 nm fluorescence, primary screen (AID 1104).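 Note: score merges 667 nm emission intensity with spot signal to noise over triplicate slides.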 To be noted: EGFR binding, higher = more signal.
Test [8] deals with Follistatin-related protein 3 (Homo sapiens) (UniProt O95633). The test can be described thus: compounds binding follistatin-related protein 3 – biochemical, small-molecule microarray, 635 nm fluorescence, primary screen (AID 1105).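 Note: score merges emission near 667 nm and signal to noise per printed spot across three slides.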 To be noted: FSTL3 binding, higher = more signal.
Sequence of Follistatin-related protein 3 (Homo sapiens) (O95633 whole entry, looked up): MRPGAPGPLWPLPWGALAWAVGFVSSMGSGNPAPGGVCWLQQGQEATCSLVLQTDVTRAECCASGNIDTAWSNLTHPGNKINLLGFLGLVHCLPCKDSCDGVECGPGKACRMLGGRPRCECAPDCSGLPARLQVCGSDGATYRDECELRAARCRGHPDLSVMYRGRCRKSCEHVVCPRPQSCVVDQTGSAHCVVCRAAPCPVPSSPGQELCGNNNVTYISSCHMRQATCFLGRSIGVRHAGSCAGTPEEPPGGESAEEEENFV
The target of test [9] is Dickkopf-related protein 1 (Homo sapiens) (UniProt O94907). The test can be described thus: small molecules binding DKK1 protein – biochemical, small-molecule microarray, 635 nm fluorescence scan, primary screen (AID 1106).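 Note: score merges emission near 667 nm with signal to noise over three replicate slides.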 The note with it: higher = more signal.
Sequence of Dickkopf-related protein 1 (Homo sapiens) (O94907 whole entry, looked up): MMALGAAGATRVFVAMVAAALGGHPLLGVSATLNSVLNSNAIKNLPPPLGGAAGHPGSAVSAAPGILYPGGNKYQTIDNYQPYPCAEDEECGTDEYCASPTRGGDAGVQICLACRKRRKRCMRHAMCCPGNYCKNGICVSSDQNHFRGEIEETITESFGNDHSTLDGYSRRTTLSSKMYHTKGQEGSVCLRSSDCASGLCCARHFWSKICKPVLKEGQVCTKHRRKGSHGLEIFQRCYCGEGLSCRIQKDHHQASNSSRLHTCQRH
The test system of test [10] is Inhibin beta A chain (activin A). The experiment in a line: small molecules binding activin A – biochemical, small-molecule microarray, 635 nm fluorescence scan, primary screen (AID 1107).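 Note: mouse activin A protein probed at 4.33 µg/mL on printed slides; score merges bound-protein fluorescence near 667 nm with spot signal-to-noise.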 The note with it: INHBA, higher = more signal.
Test [11] deals with Human papillomavirus type 1a protein E7 (residues 44-93). The test can be described thus: small molecules binding HPV E7 44-93 – biochemical, small-molecule microarray, residues 44-93, 635 nm fluorescence, primary screen (AID 1108).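 Note: E7 fragment applied at 1 µg/mL in TBST for 1 h at 4 C; score combines spot fluorescence with its signal to noise ratio.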 The note with it: fluorescence 635 nm, higher = more signal.
A short description of test [12]: hepatitis C replication reporter changes, two-sided – Huh7 cells, luciferase reporter, HCV replication inhibitor project, primary screen (AID 1109).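 Note: huh7 hepatoma cells harbouring a luciferase neomycin HCV replicon reporter; luciferase luminescence as measure of HCV replicon replication; test concentration not given here.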 To be noted: Huh7 HCV replicon luciferase reporter, 48 h; higher = more signal. (In a reporter assay the amount or activity of a reporter protein is the signal.)
Test [13] deals with Left-right determination factor 2 (Homo sapiens) (UniProt O00292). The test can be described thus: small molecules binding LEFTY2 protein – biochemical, small-molecule microarray, 635 nm fluorescence scan, primary screen (AID 1110). The note with it: higher = more signal.
Sequence of Left-right determination factor 2 (Homo sapiens) (O00292 whole entry, looked up): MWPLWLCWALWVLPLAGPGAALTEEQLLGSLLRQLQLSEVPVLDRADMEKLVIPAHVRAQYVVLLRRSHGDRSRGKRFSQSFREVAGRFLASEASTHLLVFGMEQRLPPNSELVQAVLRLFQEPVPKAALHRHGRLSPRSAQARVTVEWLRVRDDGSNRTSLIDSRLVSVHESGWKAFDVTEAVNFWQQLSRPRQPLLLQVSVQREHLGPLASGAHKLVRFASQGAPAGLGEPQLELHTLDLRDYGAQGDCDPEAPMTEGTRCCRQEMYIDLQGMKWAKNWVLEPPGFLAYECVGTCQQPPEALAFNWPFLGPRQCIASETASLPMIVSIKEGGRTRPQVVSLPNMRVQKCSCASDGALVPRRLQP
The target in test [14] is Calmodulin-1 (Homo sapiens) (UniProt P0DP23). The experiment in a line: small molecules binding calmodulin-1 with EGTA – biochemical, small-molecule microarray, Cy5-labelled CALM1, profiling panel (AID 1111).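 Note: labelled calmodulin applied in Tris saline Tween buffer holding calcium plus EGTA and DTT.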 To be noted: Cy5-CALM1 binding fluorescence, higher = more signal.
The target is the same in test [15]. The test can be described thus: small molecules binding Ca-loaded calmodulin-1 – biochemical, small-molecule microarray, Cy5-labelled CALM1, plus calcium, artefact control for SMM control-protein annotation, profiling panel (AID 1112).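 Note: score merges spot fluorescence with signal to noise from triplicate slides.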 To be noted: Cy5-CALM1 binding fluorescence, higher = more signal.
The nature of test [16]: probe aWnt5a binding to arrayed compounds – biochemical, biotinylated probe, 635/667 nm fluorescence, primary screen (AID 1113).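 Note: score merges 667 nm fluorescence intensity with signal-to-noise per printed feature.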 To be noted: small-molecule microarray, higher = more signal.
Test [17] in a line: probe aShh binding to arrayed compounds – biochemical, biotinylated probe, 635/667 nm fluorescence, primary screen (AID 1114).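 Note: probe is biotin-labelled aShh protein from a stem cell growth factor screen; measures binding of labelled protein to compounds printed on the slide; score merges feature fluorescence at 667 nm with signal-to-noise.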 The note with it: small-molecule microarray, higher = more signal.
Test [18] can be described thus: probe aNog binding to arrayed compounds – biochemical, biotinylated probe, 635/667 nm fluorescence, primary screen (AID 1115).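 Note: probe is biotinylated aNog protein used at 0.15 µg/mL for 1 h at 4 C; z-score combines 667 nm fluorescence of each spot with its signal to noise.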 To be noted: small-molecule microarray, higher = more signal.
Test [19] has as its target Torsin-1A-interacting protein 1 (Homo sapiens) (UniProt Q5JTV8). The experiment in a line: compound microarray binding of lysate hLAP1 – cell lysate, small-molecule microarray, COS7 lysate, 635/667 nm fluorescence, primary screen (AID 1116). To be noted: 635 nm fluorescence, higher = more signal.
In test [20] the target is Alpha-bungarotoxin (Bungarus multicinctus) (UniProt P60615). The experiment in a line: compounds binding labelled alpha-BTX control protein – biochemical, small-molecule microarray, Alexa647 label, 635/667 nm fluorescence, artefact control for SMM control protein annotation, profiling panel (AID 1117). To be noted: alpha-BTX-A647 binding fluorescence, higher = more signal.
Sequence of Alpha-bungarotoxin (Bungarus multicinctus) (P60615 whole entry, looked up): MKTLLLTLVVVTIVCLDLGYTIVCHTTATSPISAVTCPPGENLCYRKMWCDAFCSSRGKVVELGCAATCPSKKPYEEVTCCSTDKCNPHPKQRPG

The source made the active and inactive calls.

Sequence of Fibroblast growth factor 10 (Homo sapiens) (O15520 whole entry, looked up): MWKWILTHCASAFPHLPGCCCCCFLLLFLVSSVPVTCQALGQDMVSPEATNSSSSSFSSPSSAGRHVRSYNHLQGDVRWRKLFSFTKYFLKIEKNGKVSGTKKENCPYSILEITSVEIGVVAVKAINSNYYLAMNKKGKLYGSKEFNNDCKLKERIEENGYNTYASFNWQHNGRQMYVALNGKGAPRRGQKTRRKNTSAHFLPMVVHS
Sequence of Torsin-1A-interacting protein 1 (Homo sapiens) (Q5JTV8 whole entry, looked up): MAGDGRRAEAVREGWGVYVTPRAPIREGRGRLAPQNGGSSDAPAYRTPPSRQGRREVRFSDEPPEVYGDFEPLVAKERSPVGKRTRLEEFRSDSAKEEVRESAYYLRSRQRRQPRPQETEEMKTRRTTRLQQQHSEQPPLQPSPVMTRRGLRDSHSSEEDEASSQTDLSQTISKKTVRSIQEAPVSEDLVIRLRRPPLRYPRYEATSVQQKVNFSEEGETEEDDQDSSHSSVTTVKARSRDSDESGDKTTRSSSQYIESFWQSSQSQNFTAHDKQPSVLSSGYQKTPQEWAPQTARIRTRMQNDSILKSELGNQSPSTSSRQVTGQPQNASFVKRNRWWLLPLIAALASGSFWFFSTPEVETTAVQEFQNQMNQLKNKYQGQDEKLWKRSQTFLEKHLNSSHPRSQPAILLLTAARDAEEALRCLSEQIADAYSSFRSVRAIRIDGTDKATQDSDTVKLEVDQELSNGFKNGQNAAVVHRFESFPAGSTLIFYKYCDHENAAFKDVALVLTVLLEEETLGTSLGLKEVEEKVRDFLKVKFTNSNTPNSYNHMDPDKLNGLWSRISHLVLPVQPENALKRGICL
Sequence of Epidermal growth factor receptor (Homo sapiens) (P00533 whole entry, looked up): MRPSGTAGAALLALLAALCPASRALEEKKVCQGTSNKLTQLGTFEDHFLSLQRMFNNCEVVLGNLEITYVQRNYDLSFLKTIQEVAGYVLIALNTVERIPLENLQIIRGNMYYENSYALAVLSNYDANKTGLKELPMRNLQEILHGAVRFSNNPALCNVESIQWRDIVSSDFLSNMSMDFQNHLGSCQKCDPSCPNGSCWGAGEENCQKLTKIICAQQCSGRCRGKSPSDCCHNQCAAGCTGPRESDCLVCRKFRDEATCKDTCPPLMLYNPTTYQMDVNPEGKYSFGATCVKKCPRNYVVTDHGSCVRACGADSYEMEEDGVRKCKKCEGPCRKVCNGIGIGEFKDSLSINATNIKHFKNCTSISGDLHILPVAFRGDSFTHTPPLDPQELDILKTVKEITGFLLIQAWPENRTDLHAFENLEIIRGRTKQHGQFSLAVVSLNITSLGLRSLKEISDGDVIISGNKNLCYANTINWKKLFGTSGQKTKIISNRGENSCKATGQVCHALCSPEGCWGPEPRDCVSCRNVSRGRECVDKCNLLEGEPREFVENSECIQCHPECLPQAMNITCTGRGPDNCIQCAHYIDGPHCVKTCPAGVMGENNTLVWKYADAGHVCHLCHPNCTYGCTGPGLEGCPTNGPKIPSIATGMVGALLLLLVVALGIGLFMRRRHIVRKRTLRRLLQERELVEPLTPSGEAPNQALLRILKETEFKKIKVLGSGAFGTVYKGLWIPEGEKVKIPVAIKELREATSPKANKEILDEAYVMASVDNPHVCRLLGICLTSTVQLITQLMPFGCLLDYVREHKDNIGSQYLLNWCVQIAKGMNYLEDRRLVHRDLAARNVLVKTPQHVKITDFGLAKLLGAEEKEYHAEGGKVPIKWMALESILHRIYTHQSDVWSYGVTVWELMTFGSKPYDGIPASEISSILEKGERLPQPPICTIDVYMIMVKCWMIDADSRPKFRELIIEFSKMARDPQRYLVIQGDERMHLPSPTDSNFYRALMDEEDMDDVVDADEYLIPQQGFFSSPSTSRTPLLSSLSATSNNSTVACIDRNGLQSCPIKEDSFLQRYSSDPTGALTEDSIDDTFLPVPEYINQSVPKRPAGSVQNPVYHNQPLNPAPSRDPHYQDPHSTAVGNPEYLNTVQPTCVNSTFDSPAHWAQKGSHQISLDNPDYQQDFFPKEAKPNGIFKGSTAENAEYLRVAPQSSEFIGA

Turning to `COCCOC(=O)N1C(=O)[C@@]2(c3cc(C#CCCO)ccc31)[C@H](c1ccc(O)cc1)N1[C@H](c3ccccc3)[C@H](c3ccccc3)OC(=O)[C@H]1[C@@H]2C(=O)NC[C@H](O)c1ccccc1`, the composite z-score in test [1] was 1.16; in test [2], -0.0668; in test [3], -0.0755; in test [5] it was 0.758; in [6] it was 0.733; in [7] it was 0.0103. Also, the composite z-score in [8] is 0.491; in [9], 0.143; in [10], 0.48; in [11] it was 0.495; in test [13] it was 0.285; in test [14], 0.212. For the same compound, the composite z-score in test [15] is 0.0658; in [16], -0.027; in test [17], 0.204; in test [18] it was 1.05; in [19] it was 0.981; in test [20] it was 0.367. Besides, the results for the z-score in test [4] and in [12] were 0.49 (inactive) and -1.02, respectively.
Turning to `CCOC(=O)C1=CCC(c2ccncc2)N(S(=O)(=O)c2ccc(C)cc2)C1` (stereo not given), the composite z-score in test [1] turned out to be 1.03; in [2], 0.205; in test [3] it was 0.198; in test [5], 1.34; in [6], 1.29; in test [7], 0.432. The composite z-score was determined as 1.05 in [8]; 0.332 in test [9]; 0.856 in test [10]; 1.47 in test [11]; 0.502 in test [13]; 1.61 in test [14]. In addition, the composite z-score in test [15] is 0.276; in test [16], -0.0125; in test [17], -0.154; in [18], -0.389; in test [19], 2.15; in [20], 0.842. Further, the z-score was -1.3 (inactive) in test [4] and -2.8 in [12].
Regarding `CN1C(=O)C2CC=C(C3=CCO[C@@H]3[C@H]3CCCN3S(=O)(=O)c3ccccc3[N+](=O)[O-])CC2C1=O` (stereo not given in full), the composite z-score in test [1] was 1.11; in test [2] it was -0.22; in [3], -0.193; in test [5], 0.447; in [6] it was -0.12; in [7], -0.141. For the same compound, the composite z-score in [8] was -0.59; in [9], -0.261; in test [10], 0.666; in test [11], -0.351; in test [13], -0.377; in test [14], -0.194. Moreover, the composite z-score in test [15] was -0.0107; in [16] it was -0.242; in test [17] it was -0.2; in test [18] it was -0.0116; in test [19], 0.0183; in [20], 0.0302. Also, the z-score in [4] is 0.129 (inactive); in [12] it was -0.0844.
`Cc1ccc(S[C@]2(C(=O)NCc3ccccc3)CC(=O)N(Cc3ccccc3Cl)[C@@H]2c2ccc(CO)cc2)cc1`: the composite z-score in [1] is 1.07; in [2], 0.169; in test [3], 0.603; in [5] it was -0.35; in test [6], 0.165; in test [7], -1.31. For the same compound, the composite z-score was -0.648 in [8]; -0.743 in test [9]; 0.0073 in [10]; -0.0153 in [11]; -1.76 in test [13]; -0.272 in test [14]. The composite z-score in [15] was 0.273; in test [16] it was -0.19; in [17] it was 0.0858; in [18], 0.308; in [19], -0.0706; in test [20], -0.619. Besides, the z-score is -0.419 (inactive) in test [4] and -2.79 in test [12].
Turning to `C[C@]1(C(=O)NCC(F)(F)F)c2ccccc2C(=O)N(Cc2cc(C(F)(F)F)cc(C(F)(F)F)c2)[C@H]1c1ccc(CO)cc1`, the composite z-score was 0.786 in test [1]; 0.338 in test [2]; 0.543 in [3]; -0.2 in test [5]; -0.447 in test [6]; -0.654 in test [7]. For the same compound, the composite z-score in [8] is -0.695; in test [9], -0.399; in test [10] it was -0.497; in test [11], 0.454; in test [13], -0.544; in [14], -0.136. In addition, the composite z-score was 0.331 in [15]; -0.0346 in [16]; -0.0146 in [17]; 0.231 in test [18]; 0.173 in [19]; 0.342 in test [20]. Besides, the z-score is 0.272 (inactive) in test [4] and -0.1 in test [12].
For `CC(=O)NCCCC[C@@H]1NC(=O)[C@H]2C[C@@H](C(=O)O)[C@@H](c3cccc(OCCO)c3)N2C1=O`, the composite z-score in [1] is 1.69; in [2] it was 0.904; in test [3], 0.237; in test [5], 1.25; in test [6] it was 1.33; in test [7], 0.556. For the same compound, the composite z-score in test [8] was determined as 1.32; in test [9], 0.639; in test [10], 0.316; in [11], 1.11; in [13], 0.978; in [14], 0.0626. The composite z-score was -0.767 in [15]; 0.27 in [16]; 0.588 in [17]; 1.51 in test [18]; 1.53 in [19]; 1.49 in test [20]. In addition, the values for the z-score in test [4] and in test [12] were 0.345 (inactive) and -1.14, respectively.
